Screening data deposited in PubChem by National Center for Advancing Translational Sciences (NCATS).
Sfp inh – qHTS Assay for Inhibitors of Bacillus subtilis Sfp phosphopantetheinyl transferase (PPTase); Biochemical Sfp PPTase activity, qHTS; Potency, µM, for inactives: largest response in the series, negative = inhibition, usual class: inhibitors; 310,000 tested, 3.5% active; AID 1490, 2009;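 also: the enzyme is Sfp with the accession as filed and its product quenches rhodamine fluorescence; 0% = enzyme reaction without inhibitor and -100% = no enzyme wells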
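Step 1, compound plus 15 nM Sfp-PPTase, 15 min, room temperature. Step 2, add rhodamine-CoA (5 uM) and BHQ-2-YbbR (12.5 uM). Step 3, read 525/598 nm fluorescence at 0 and 30 min.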
JMJD2A Tudor inh – qHTS Assay for Inhibitors of JMJD2A-Tudor Domain. AlphaScreen JMJD2A-Tudor / H3K4me3 peptide binding. 390,000 tested, 4.4% active. Potency, µM (titrated, usually from 114 µM), for the others: at the highest dose activity change, negative = inhibition, actives largely listed as inhibitors. Lysine-specific demethylase 4A (Homo sapiens), O75164; also: % is scaled to controls: 0 for no effect and ±100 for the full control effect; nearly all actives have a fitted effect of over 50% in size
BAZ2B block – qHTS Assay for Inhibitors of BAZ2B | AlphaScreen BAZ2B-H3K14Ac peptide displacement | AID 504333, 2011 | Potency, µM (doses to about 114 µM), for inactives: at the highest dose activity change, negative = inhibition, usual class: inhibitors | 360,000 tested, 4.4% active; also: % is scaled to controls: 0 for no effect and ±100 for the full control effect; nearly all actives have a fitted effect of over 60% in size
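AlphaScreen displacement: compounds (up to 110uM) incubated 30 min at room temperature with a preformed 50 nM BAZ2B/50 nM biotinylated H3K14Ac peptide complex in PBS pH 7.4 with Tween-20. Donor and acceptor beads at 10 ug/mL final added, 20 min light-protected before reading.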
HP1b chromo inh – HTS for Inhibitors of HP1-beta Chromodomain Interactions with Methylated Histone Tails | Chromobox protein homolog 1 (Homo sapiens), P83916 | AlphaScreen HP1-beta / biotin-H3K9me3 peptide binding | Potency, µM (doses to about 114 µM), for the others: at the top dose activity change, negative = inhibition, hits mostly inhibitors | 390,000 tested, 0.56% active | AID 540317, 2011; also: nearly all actives have a fitted effect of over 70% in size
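AlphaScreen: HP1-beta (50 nM) preformed 30 min with biotin-H3(1-18)K9me3 peptide (50 nM) in PBS pH 7.4, 0.01% Tween-20. Compound added for 30 min at RT, then streptavidin donor/nickel chelate acceptor beads (10 ug/mL) for 30 min.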
G9a block – qHTS Assay for Inhibitors of Histone Lysine Methyltransferase G9a. G9a H3K9 monomethylation, AlphaScreen, 2 h. 350,000 tested, 8.8% active. Potency, µM (series often up to 102 µM), inactives show top-dose activity, negative = inhibition, most hits filed as inhibitors. AID 504332, 2011; also: % is scaled to controls: 0 for no effect and ±100 for the full control effect; nearly all actives have a fitted effect of over 75% in size
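Quantitative HTS format: methyltransferase activity on a biotin-tagged H3K9 peptide is measured by AlphaScreen, using a rabbit anti-monomethyl-H3K9 antibody with streptavidin donor and anti-IgG acceptor beads. Final levels are 20 nM enzyme, 500 nM peptide, 20 uM SAM; 2 h RT.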
L3MBTL1 block – qHTS Assay for the Inhibitors of L3MBTL1. AlphaScreen L3MBTL1–H3K9me1 peptide binding. Potency, µM (titrated, usually from 57.1 µM), inactives show at the top dose activity, negative = inhibition, hits mostly inhibitors. 230,000 tested, 0.66% active; also: % is scaled to controls: 0 for no effect and ±100 for the full control effect; nearly all actives have a fitted effect of over 60% in size
Target sequence (Q9Y468 whole entry, looked up): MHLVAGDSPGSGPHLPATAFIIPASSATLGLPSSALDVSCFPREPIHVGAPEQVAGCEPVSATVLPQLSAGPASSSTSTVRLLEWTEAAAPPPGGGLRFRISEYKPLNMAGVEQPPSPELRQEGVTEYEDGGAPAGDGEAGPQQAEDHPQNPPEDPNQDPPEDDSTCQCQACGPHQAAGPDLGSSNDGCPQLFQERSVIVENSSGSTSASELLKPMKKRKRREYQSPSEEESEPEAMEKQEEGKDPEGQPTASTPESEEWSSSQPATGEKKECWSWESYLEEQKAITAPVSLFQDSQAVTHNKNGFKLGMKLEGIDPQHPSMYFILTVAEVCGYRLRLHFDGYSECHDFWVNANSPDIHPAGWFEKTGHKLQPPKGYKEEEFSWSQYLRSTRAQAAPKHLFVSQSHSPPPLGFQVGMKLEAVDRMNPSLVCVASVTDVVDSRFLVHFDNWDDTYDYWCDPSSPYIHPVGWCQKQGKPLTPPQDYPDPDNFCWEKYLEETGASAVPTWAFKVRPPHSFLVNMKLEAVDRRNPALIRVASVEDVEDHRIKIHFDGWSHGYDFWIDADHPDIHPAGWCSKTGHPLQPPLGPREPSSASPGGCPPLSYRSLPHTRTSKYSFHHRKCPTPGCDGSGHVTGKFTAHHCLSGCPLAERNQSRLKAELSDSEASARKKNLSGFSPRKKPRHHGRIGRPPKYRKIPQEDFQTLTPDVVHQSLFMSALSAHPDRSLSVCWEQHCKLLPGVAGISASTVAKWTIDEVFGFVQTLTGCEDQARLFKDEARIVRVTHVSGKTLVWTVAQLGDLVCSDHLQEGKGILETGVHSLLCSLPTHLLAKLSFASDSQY
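First, the protein-peptide complex forms for 30 min at room temperature (L3MBTL1 50 nM, biotinylated H3K9me1 peptide 75 nM). Next, compounds are pin-transferred and incubated 30 min. Finally, AlphaScreen beads are added and read after 30 min.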
* hit, by the source's call; [ ] = dose if it differs, or a comment. An excerpt weighted towards active compounds, which were near 12% of everything screened. Calls follow the shape of the dose curve; as a rule, active = well fitted curve in the direction sought with a large enough effect; inconclusive = small, poorly fitted or top-dose-only effect, or another doubt; inactive = no such curve, though single readings can be large; an effect the other way counts as inactive or inconclusive. Potency is read from the fitted curve at half-maximal effect.

`COCC(=O)Nc1cc(Sc2ccccc2)ccc1N=C(NC(=O)OC)NC(=O)OC` gave Sfp inh 8% and G9a block 0%[12.7 µM].
For Cc1ccc(OCC(=O)Nc2nonc2-c2ccc(Br)cc2)cc1C the results were JMJD2A Tudor inh -10%, BAZ2B block -1%, HP1b chromo inh 26% and G9a block -27%[59 µM].
O=C(/C=C/c1ccco1)Nc1cccc(C(=O)Nc2ccccc2C(=O)O)c1 was read as Sfp inh 56µM*, JMJD2A Tudor inh 79µM*, BAZ2B block inconclusive, HP1b chromo inh -18% and L3MBTL1 block 14µM*.
CCN(CC)c1ccc(-n2c(C)cc(C=O)c2C)cc1 was read as Sfp inh -13%, JMJD2A Tudor inh -7%[11.4 µM], BAZ2B block inconclusive, HP1b chromo inh inconclusive and G9a block 45µM*.
`COc1cc2c(C#N)c(N3CCCC3)nc(N)c2c(N)n1` gave Sfp inh 4µM*, JMJD2A Tudor inh -30%, BAZ2B block 15%, HP1b chromo inh 39%, G9a block 11% and L3MBTL1 block inconclusive.
Screening COc1ccc(/C=C(\C#N)c2nc3ccccc3[nH]2)cc1O returned Sfp inh 4%, JMJD2A Tudor inh inconclusive, BAZ2B block -29%, HP1b chromo inh 5%, G9a block inconclusive and L3MBTL1 block 1%.
For O=C(CSc1nc(NS(=O)(=O)c2ccccc2)cc(=O)[nH]1)Nc1ccc(F)cc1 the results were Sfp inh 4%, JMJD2A Tudor inh 56µM*, BAZ2B block inconclusive, HP1b chromo inh 8%, G9a block -10%[59 µM] and L3MBTL1 block inconclusive.
For NC(=O)CC[C@@H]1NC(=O)[C@H](CO)NC(=O)c2cc([N+](=O)[O-])cc(I)c2NCC[C@@H](C(N)=O)NC(=O)[C@H](Cc2ccc(O)cc2)NC1=O the results were Sfp inh -21%, BAZ2B block 56µM*, G9a block 7.9µM* and L3MBTL1 block 14%.
Screening COC(=O)[C@@]1(Cc2ccc(F)cc2)[C@H]2c3cc(C(=O)N4CCCC4)n(CCSCCO)c3C[C@H]2CN1C(=O)c1ccccc1 returned Sfp inh 6%.
`CN(C)c1ccc(-c2cc(-n3ccnc3)ncn2)cc1` gave Sfp inh 50µM*.
COC(=O)[C@@]1(Cc2ccc(F)cc2)[C@H]2c3cc(C(=O)N(C)C)n(Cc4ccc(O)c(OC)c4)c3C[C@H]2CN1C(=O)c1ccccc1 was read as Sfp inh 0%.
For Nc1cccc(Nc2ncnc3ccccc23)c1 the results were Sfp inh inconclusive, JMJD2A Tudor inh 4%, BAZ2B block 50µM*, HP1b chromo inh 20%, G9a block -14%[0.501 µM] and L3MBTL1 block 1%[2.29 µM].
Screening Cc1ccc(CNC(=O)CCCn2c(=O)[nH]c3ccc(Br)cc3c2=O)cc1 returned JMJD2A Tudor inh -12%, BAZ2B block 3%, HP1b chromo inh 32% and G9a block -20%[59 µM].
Screening O=C1CC(SCCc2nc3ccccc3[nH]2)C(=O)N1c1ccc(F)cc1 (stereo not drawn) returned Sfp inh -6%, JMJD2A Tudor inh -16%, BAZ2B block -31%, HP1b chromo inh 18%, G9a block 45µM* and L3MBTL1 block 0%.
CC(C)N(CCCNC(=O)c1ccc(N2CCCC2=O)cc1)Cc1ccccc1 was read as Sfp inh 9%, JMJD2A Tudor inh -3%, BAZ2B block -20%, HP1b chromo inh 19%[57 µM] and G9a block 9%[59 µM].
O=C(Nc1nc2ccc(Oc3ccccc3)cc2s1)c1cc([N+](=O)[O-])ccc1N1CCOCC1 was read as Sfp inh -24%, JMJD2A Tudor inh -32%, BAZ2B block inconclusive, HP1b chromo inh -1%, G9a block 16µM* and L3MBTL1 block -17%.
O=c1[nH]c2cc3c(cc2cc1C(c1nnnn1CC1CCCO1)N1CCCCCC1)OCO3 (stereo not drawn) was read as Sfp inh -2%, BAZ2B block -2%, G9a block inconclusive and L3MBTL1 block -6%.
`CCN1CCN(c2ccc(S(=O)(=O)N3CCCCC3)cc2NC(=O)c2cccc(C(F)(F)F)c2)CC1` gave JMJD2A Tudor inh -34%, BAZ2B block -9%, HP1b chromo inh -11%, G9a block 13µM* and L3MBTL1 block -8%.
For CC(=O)N1CCN(C(=O)c2ccc(-c3cccc(C(F)(F)F)c3)o2)CC1 the results were JMJD2A Tudor inh -9%, BAZ2B block 4%, HP1b chromo inh 33%, G9a block 50µM* and L3MBTL1 block -4%.
For C#CCOCCOCCOCCNc1nc(N2CCN(C(=O)C([C@@H](C)O)n3cc([C@@H](N)CCCCN)nn3)CC2)nc(N2CCN(C(=O)[C@H](CCCN=C(N)N)n3cc(C(N)[C@@H](C)CC)nn3)CC2)n1 (stereo partly drawn) the results were JMJD2A Tudor inh 56µM*, HP1b chromo inh 19% and L3MBTL1 block 1%.
Screening Cc1cc(C)c(NC(=O)Cn2c(=O)n(Cc3ccco3)c(=O)c3ccc(C(=O)NC4CCCC4)cc32)c(C)c1 returned JMJD2A Tudor inh -4%, HP1b chromo inh 66% and G9a block 36%[59 µM].
`COc1ccccc1OCCOc1ccc(/C=C2\C(=N)N3N=C(S(C)(=O)=O)SC3=NC2=O)cc1` gave Sfp inh -6%, JMJD2A Tudor inh 22µM*, BAZ2B block 50µM*, HP1b chromo inh -14% and G9a block 3%[2.33 µM].
For O=C(/C=C/c1ccco1)N1CCN(c2ccccc2)CC1 the results were Sfp inh 3%, JMJD2A Tudor inh 0%, BAZ2B block -28%, HP1b chromo inh 13%, G9a block inconclusive and L3MBTL1 block -6%.
`CC(CCc1ccccc1)NC(=O)Cn1c(=O)nc(-c2ccccc2)c2cc(Cl)ccc21` (stereo not drawn) gave JMJD2A Tudor inh -6%, BAZ2B block -6%, HP1b chromo inh 32% and G9a block 2%[12.7 µM].
